Bioassay records: PubChem, National Center for Advancing Translational Sciences (NCATS)
ERK EGF inh: EGF-driven ERK pathway inhibition; HEK293-V1b, EGF-stimulated phospho-ERK AlphaScreen; 130,000 tested, 0.41% active; Potency, µM (top dose mostly 11.5 µM), usual class: inhibitors; further: nearly all actives have a fitted effect of over 55% in size
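Stably V1b-transfected HEK293 cells; 30 min compound, then EGF 25 nM final for 5 min at 37C; 10 min lysis; phospho-ERK by AlphaScreen after 5 hr beads at room temperature.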
Luc counter: blocks Kinase-Glo luciferase, a counter-screen artifact; Kinase-Glo luciferase, ATP luminescence, 8 min; 200,000 tested, 0.28% active; Q27757; Potency, µM (highest dose often 38.3 µM), most hits filed as inhibitors; further: nearly all actives have a fitted effect of over 60% in size
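Kinase-Glo luciferase light output from ATP and luciferin was measured with 10 uM ATP, within the enzyme's linear range. Buffer: 50 mM imidazole pH 7.2, 50 mM KCl, 7 mM MgCl2, 0.01% Tween 20, 0.05% BSA; luminescence read after 8 min at ambient temperature.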
IMPase Li cell: membrane-permeable IMPase blocker, potentiated with lithium; AID 1457; 210,000 tested, 0.35% active; Potency, µM (series often up to 59.4 µM), actives largely listed as inhibitors; CHO-M1 cells, IP1 TR-FRET (IP-One), carbachol + lithium;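 further: IP1 builds up when IMPase is blocked and the TR-FRET signal falls; nearly all actives have a fitted effect of over 50% in size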
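Lithium-sensitised IP1 accumulation assay; M1-expressing CHO cells treated 30 min at 37C with compound. Competitive antibody detection by time-resolved FRET followed a 10 min room-temperature lysis step.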
NPSR antagonist: neuropeptide S receptor (human) antagonism, cAMP | CHO-NPSR cells, cAMP TR-FRET, antagonist mode | Potency, µM (top dose mostly 38.3 µM), hits mostly inhibitors | AID 1461 | Q6W5P4 | 220,000 tested, 1% active; further: nearly all actives have a fitted effect of over 50% in size
Target sequence (Q6W5P4 whole entry, looked up): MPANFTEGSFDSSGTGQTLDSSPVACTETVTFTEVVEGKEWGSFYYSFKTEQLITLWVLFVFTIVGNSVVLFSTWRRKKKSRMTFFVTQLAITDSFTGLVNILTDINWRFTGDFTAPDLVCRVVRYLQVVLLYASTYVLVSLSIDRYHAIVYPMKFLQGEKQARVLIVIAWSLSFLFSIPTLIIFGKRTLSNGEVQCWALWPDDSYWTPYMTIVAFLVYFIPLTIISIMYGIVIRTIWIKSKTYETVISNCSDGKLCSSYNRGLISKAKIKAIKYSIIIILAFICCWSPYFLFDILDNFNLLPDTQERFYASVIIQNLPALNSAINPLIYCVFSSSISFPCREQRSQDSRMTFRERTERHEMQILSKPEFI
Hits are given with their value; . = inactive; ? = inconclusive; / = not tested or not shown; ! = not confirmed by another sample; [ ] = remark or other dose. Compounds with a hit are over-represented: about 1.1% of the library has one in this group of screens. The call rests on the fitted dose curve; in most records, active means well fitted curve in the direction sought with a large enough effect; inconclusive means small, poorly fitted or top-dose-only effect, or another doubt; inactive means no such curve, though single readings can be large; an effect the other way counts as inactive or inconclusive.

SMILES	ERK EGF inh	Luc counter	IMPase Li cell	NPSR antagonist
Cc1ccccc1-c1ccc2ncnc(N3CCOCC3)c2c1	/	/	.	/
C/C=C/C/C=C/CCC(=O)[C@H]1O[C@H]1C(N)=O	/	/	.	/
COC(=O)c1c(NC(=O)/C=C/C(=O)O)sc(C)c1-c1ccc(C(C)C)cc1	.	.	.	13µM
Cc1cccc(/C(N)=N/OC(=O)c2ccco2)c1	/	?	.	.
CCOC(=O)c1sc2nc(C)nc(SCC(=O)N(C)C3CCS(=O)(=O)C3)c2c1C (centres undefined)	.	.	10µM	.
Cc1sc2ncnc(N/N=C/c3cccc(O)c3)c2c1C	.	.	.	.
c1coc(CN(Cc2ccco2)c2ncnc3c2oc2ccccc23)c1	18µM	.	.	?
Cc1occc1C(=O)Nc1ccc2c(c1)OCO2	/	?	.	.
COc1ccc(C2C(C(=O)c3ccco3)=C(O)C(=O)N2c2nnc(C)s2)cc1 (centres undefined)	.	.	11.2µM	?
CC[C@H](C)C(=O)O[C@H]1CCC=C2C=C[C@H](C)[C@H](CC[C@@H]3C[C@H](O)CC(=O)O3)C21 (some centres undefined)	.	.	.	.
Cc1[nH]n(-c2ccccc2)c(=O)c1/C=N/NC(=O)c1cccc([N+](=O)[O-])c1	/	.	.	.
COc1cc(O)oc1C=Nc1ccc(C(=O)O)cc1	.	13µM	.	.
C#CC(=O)N(c1cccc(OC)c1)C(C(=O)NC1CCCC1)c1cccs1 (centres undefined)	/	.	.	4µM
O=C(C1=C(O)C(=O)N(CCOCCO)C1c1cccs1)c1cccs1 (centres undefined)	/	.	7.94µM	.
C[C@@H]1CCN=C(N)S1	.	.	.	/
COC(=O)c1ccc(C2/C(=C(/O)c3ccc(OC)cc3)C(=O)C(=O)N2c2cc(C)on2)cc1 (centres undefined)	/	.	10µM	.[7.67 µM]
CCOc1ccc(-n2c(SCC(=O)NCc3ccco3)nnc2-c2c[nH]c3ccccc23)cc1	/	.	.	13µM
O=C(Nc1ccc(-c2cn3ccsc3n2)cc1)C1CCCC1	/	11µM	.	?
CC[C@@H]1O[C@]2(C=C[C@@H]1C)C[C@H]1C[C@H](CC=C(C)[C@@H](O[C@@H]3C[C@H](OC)[C@H](O[C@@H]4C[C@H](OC)[C@H](O)[C@H](C)O4)[C@H](C)O3)[C@@H](C)C=CC=C3CO[C@@H]4[C@@H](O)C(C)=C[C@@H](C(=O)O1)[C@]34O)O2	.	.	.	/
Cc1ccc(O)c(C(=O)c2cc(C#N)c3nc4ccccc4n3c2)c1	32µM	.	.	.
CCOC(=O)c1c(-c2ccc(C)cc2)csc1NC(=O)c1cc2ccccc2oc1=O	/	.	.	10µM
FC(F)(F)c1cc(C(F)(F)F)c2ccc(N3CCN(c4ccc(Cl)cc4)CC3)nc2n1	/	.	.	.
CC(C)c1nc2sc3c(=S)nc[nH]c3c2c2c1CCC2	.	/	/	.
C=CCN1c2ccccc2[C@]23C[C@@H](C(=O)OC)N(S(=O)(=O)c4ccc(C(F)(F)F)cc4)C2=NC(C(=O)OC)=C(C(=O)OC)[C@H]13	/	.[7.66 µM]	.	/
CC(CCc1ccccc1)NC(=O)CSc1ccccn1 (centres undefined)	.	.	.	.
SMILES	ERK EGF inh	Luc counter	IMPase Li cell	NPSR antagonist
Cc1cccc(/C(N)=N/OC(=O)c2ccc(F)cc2)c1	.	11µM	.	.
CCOC(=O)/C(C#N)=C/C=C1\C=Cc2ccccc2N1CC	16µM	.	.	.
CC1Cc2cc(/C(O)=C3/C(=O)C(=O)N(CCN4CCOCC4)C3c3cccc(Cl)c3)ccc2O1 (centres undefined)	/	.	6.3µM	.
O=C(Nc1ccc(N2CCCCCC2)cc1)c1ccccc1Cl	?	.	.	.
O=C(Nc1ccc(N2CCOCC2)cc1)c1cn2ccccc2n1	/	4.5µM	.	.
COC(=O)N1CCC2(CCCN(C(c3ccccc3)c3ccccc3)C2)CC1	.	.	.	/
CC1=C/C(=N\OS(=O)(=O)c2ccccc2)C(C(C)C)=CC1=O	?	.	.	10µM
COc1ccc(N(C(=O)Cc2cccs2)C(C(=O)NC2CCCCC2)c2cccn2C)cc1OC (centres undefined)	.	.	.	.
C#CC(=O)N(c1ccc(OC)c(OC)c1)C(C(=O)NC1CCCC1)c1cccs1 (centres undefined)	/	.	.	13µM
O=C(Nc1ccc(Cl)c(S(=O)(=O)N2CCOCC2)c1)c1cn2ccccc2n1	.	.	.	.
Cc1ccc(/C(O)=C2\C(=O)C(=O)N(c3cc(C)on3)C2c2cccc(Br)c2)cc1 (centres undefined)	/	.	?	.
CN(C)c1ncc2nc(-c3cc(F)cc(F)c3)c(=O)n(Cc3cccs3)c2n1	.	.	5.6µM	/
CCc1nc(SCC(=O)Nc2nccs2)c2oc3ccccc3c2n1	/	.	.	.
COC(=O)CC1C(C)(C)C(OC(C)=O)C2[C@H](OC(C)=O)[C@]34O[C@]2(O)[C@]1(C)C3CC[C@]1(C)C4=CC(=O)OC1c1ccoc1 (some centres undefined)	.	.	.	/
O=C(N/N=C/c1cc(Cl)cc([N+](=O)[O-])c1O)NC12CC3CC(CC(C3)C1)C2	?	.	.	10µM
C[C@@](N)(C(=O)O)c1cccc(CC(=O)O)c1	.	.	.	/
CC(C)N=C(N)/N=C(\N)Nc1ccc(Cl)cc1	.	.	.	/
Cc1onc(-c2ccccc2Cl)c1C(=O)Nc1nnc(-c2ccc(F)cc2)s1	.	.	.	.
O=C(O)c1ccc(Cl)c(S(=O)(=O)Nc2ccccc2)c1	/	.	/	/
CC1=CC(=O)c2ccccc2C1=O	.	.	.	.
CC(=O)/C=C(\C)Nc1ccc(-c2cnc(-c3ccccc3)o2)cc1	/	.	8.9µM	.[7.67 µM]
O=C(/C=C1\NC2(CCCC2)Cc2ccccc21)C(=O)N/N=C/c1ccc(O)c(O)c1	.	.	.	12.6µM
Cc1cc(C(=O)COC(=O)c2cccnc2Cl)c(C)n1CC1CCCO1 (centres undefined)	.	10µM	.	.
CC(C)(N)CO[C@H]1C[C@H]2CC[C@@]1(C)C2(C)C	/	.[7.66 µM]	.	/
N#Cc1c(-c2ccccc2)nc(SCc2nc(N)nc(N3CCCCC3)n2)[nH]c1=O	/	.	4.47µM	6.31µM
SMILES	ERK EGF inh	Luc counter	IMPase Li cell	NPSR antagonist
CCNc1ncc2nc(-c3ccc(OC)cc3)c(=O)n(CCc3ccccc3)c2n1	/	/	11µM	/
Cc1cccc(/C(N)=N/OC(=O)c2cccs2)c1	/	2.5µM	.	.
CCOC(=O)c1c(-c2ccc(C)cc2)csc1NC(=S)NC(=O)c1ccccc1	/	.	.	.
N#Cc1c(-c2ccccc2)nc(SCC(=O)NC2CCCCC2)[nH]c1=O	.	.	10µM	.
O=c1[nH]c2c(s1)C(c1ccc(O)cc1)C1C3CCC(C3)C1S2 (centres undefined)	/	.	.	10µM
Cc1ccc(S(=O)(=O)/N=C2/C=C(Sc3ncn[nH]3)C(=O)c3ccccc32)c(C)c1	.	.	.	.
CCOC(=O)c1sc(NC(=O)c2sccc2C)cc1C	/	11µM	.	.
O=C(CSc1nc(-c2ccccc2)nc2ccccc12)Nc1nccs1	/	.	25µM	.
